Screening results (PubChem)
CCHF vOTU inh – blocks the CCHF virus ovarian tumor domain protease; CCHFV vOTU protease, Pep-AMC fluorescence; inhibition, % at 11.5 µM; 370,000 tested, 0.55% active; AID 651958
GDH-TPI counter – GDH-TPI coupled enzyme inhibition counter-screen | GDH-TPI coupled enzyme counterscreen, NADH absorbance | inhibition, % at 4.8 µM | 360,000 tested, 1.2% active
VHR inh abs – inhibitors of human VHR1 phosphatase (DUSP3); P51452; recombinant VHR phosphatase, pNPP absorbance; inhibition, % at 13.3 µM; 290,000 tested, 0.52% active; in the data active = inhibition above about 50%
Target sequence (P51452 whole entry, looked up): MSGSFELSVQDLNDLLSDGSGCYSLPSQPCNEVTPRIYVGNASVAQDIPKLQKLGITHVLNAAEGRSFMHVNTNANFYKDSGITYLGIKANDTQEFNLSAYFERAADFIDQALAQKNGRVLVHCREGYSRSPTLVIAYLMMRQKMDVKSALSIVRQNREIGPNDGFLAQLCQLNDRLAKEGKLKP
Mtb FBA inh – inhibitors of M. tuberculosis fructose-bisphosphate aldolase. P9WQA3. purified M. tuberculosis FBA, fluorescence read-out. inhibition, % at 1 µM. 360,000 tested, 2.3% active. AID 588726; in the data active = inhibition above about 27%
Target sequence (P9WQA3 whole entry, looked up): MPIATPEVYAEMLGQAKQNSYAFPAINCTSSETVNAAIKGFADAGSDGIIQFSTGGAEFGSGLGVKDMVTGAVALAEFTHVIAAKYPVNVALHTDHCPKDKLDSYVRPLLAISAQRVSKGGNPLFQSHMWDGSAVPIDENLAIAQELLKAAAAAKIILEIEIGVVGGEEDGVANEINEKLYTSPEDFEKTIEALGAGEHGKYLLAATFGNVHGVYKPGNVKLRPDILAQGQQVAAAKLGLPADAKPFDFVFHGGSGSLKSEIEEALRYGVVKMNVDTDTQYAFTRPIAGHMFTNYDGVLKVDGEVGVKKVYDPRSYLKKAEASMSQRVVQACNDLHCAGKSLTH
3CLpro inhibitor – SARS-CoV 3CLpro protease inhibition; inhibition, % at 6 µM; 290,000 tested, 0.14% active; AID 1706; recombinant SARS-CoV 3CLpro, quenched FRET peptide cleavage; in the data active = inhibition above about 12%
RecA splice inh – Mtb RecA intein splicing inhibition; P9WHJ3; inhibition, % (test concentration not listed); 290,000 tested, 0.75% active; cell-free RecA intein splicing, fluorescence; in the data active = inhibition above about 30%
Large screens that a line does not name were inactive. This is a sample that favours compounds with a hit; in the whole collection about 4.7% have one here. Cut-off read from the data, not from the text of the source, unless noted: active = inhibition above about 30%; inactive = the rest.

CC1(C)CC(=O)c2sc(N3CCCCC3)nc2C1	GDH-TPI counter 42
O=C(N/N=C/c1ccco1)c1cc(C2CC2)[nH]n1	none
COc1ccc(/C=N/n2c(C)nc3ccccc3c2=O)cc1	none
CCOC(=O)c1sc(NC(=O)CSc2nc(C)cc(C)n2)c(C#N)c1C	GDH-TPI counter 31.8
O=C(c1ccco1)N1CCN(c2nc(C3CC3)nc3sc4c(c23)CCCC4)CC1	RecA splice inh 38 (no result: CCHF vOTU inh)
O=c1nc2ccc(Cl)cn2c2ccc(S(=O)(=O)N3CCOCC3)cc12	Mtb FBA inh 176
COc1ccc(/C=N/NC(=O)c2cc3c(OC)ccc(OC)c3[nH]2)cc1O	GDH-TPI counter 43.4
Cc1cccc2sc(NC(=O)c3ccc(NS(=O)(=O)c4cccs4)cc3)nc12	GDH-TPI counter 32
COc1ccc(C2C(C#N)=C(N)OC3=C2C(=O)CC(C)(C)C3)cc1OC (stereo unspecified)	none
COc1ccc(/C=N/Nc2cc(OC)ncn2)cc1	GDH-TPI counter 31
O=C(CSC1=NS(=O)(=O)c2cc(F)ccc2N1)NCc1ccccc1	none (no result: VHR inh abs, 3CLpro inhibitor)
Nc1ccc(Cc2ccccn2)cc1	none
O=C(CSc1ccccn1)Nc1ccc(NC(=O)CSc2ccccn2)cc1	none
Cc1cccc(Nc2ncc3c(n2)CC(C)CC3=O)c1 (stereo unspecified)	GDH-TPI counter 36
COc1cccc(NC(=O)c2ccc3c(c2)N(C)CCS3)c1	none
CC1(C)CNC(=O)c2sc(N3CCCCC3)nc2C1	none
COc1ccccc1CNC(=O)c1c(N)n(CCCN2CCOCC2)c2nc3ccccc3nc12	Mtb FBA inh 82
COc1cc(/C=N/Nc2nc3c(c(=O)n(C)c(=O)n3C)n2Cc2ccccc2)ccc1OC(=O)c1ccco1	GDH-TPI counter 33
COc1ccc(/C=C/C(=O)NC(=S)NNC(=O)c2ccco2)cc1	GDH-TPI counter 41.2
N#Cc1c(SCC(N)=O)nc2c(c1-c1ccc(OCc3ccccc3)cc1)CCCC2	none (no result: CCHF vOTU inh, GDH-TPI counter, VHR inh abs, Mtb FBA inh, RecA splice inh)
O=C(N/N=C/C(Cl)=C/c1ccccc1)c1cnccn1	GDH-TPI counter 86.4
Cc1n[nH]c(=O)nc1N/N=C/c1ccc(O)c([N+](=O)[O-])c1	GDH-TPI counter 43
CC1(C)CC(=O)c2sc(NS(=O)(=O)c3ccccc3)nc2C1	none
COc1ccc(-c2ccnc3nc(Sc4ncc(C(F)(F)F)cc4Cl)nn23)cc1	Mtb FBA inh active
COc1ccc(OC)c(N)c1	none
O=c1/c(=C/c2ccc(O)c([N+](=O)[O-])c2)sc2nc3ccccc3n12	VHR inh abs 75.4 (no result: RecA splice inh)
CN(C(=O)c1nc(-c2ccccc2)n(-c2ccccc2)n1)C1CCS(=O)(=O)C1 (stereo unspecified)	none
COc1cccc2c1cc1c(=O)n(CC(=O)N3CCN(c4cccc(C)c4C)CC3)nc(C)n12	none (no result: VHR inh abs, 3CLpro inhibitor, RecA splice inh)
Cc1ccc(-c2nc3c(c(=O)c4ccccc4n3C)c(=O)n2Cc2ccco2)cc1	GDH-TPI counter 32
O=C(Nc1ccccc1)c1nnsc1S(=O)c1ccc(Cl)cc1 (stereo unspecified)	RecA splice inh 35
CC(CCN1CCC(C(O)(c2ccccc2)c2ccccc2)CC1)Oc1ccc(C#N)c(F)c1 (stereo unspecified)	none (no result: GDH-TPI counter, VHR inh abs, Mtb FBA inh, 3CLpro inhibitor, RecA splice inh)
CN(CC(=O)Nc1ccc(Cl)cc1F)C1=NS(=O)(=O)c2ccccc21	none (no result: VHR inh abs, 3CLpro inhibitor, RecA splice inh)
CC(/C=N/NC(=O)c1cccnc1)=C\c1ccccc1	none
O=C(Nc1cccc(S(=O)(=O)N2CCCC2)c1)[C@H]1C[C@H](O)[C@@H](CO)O1	none (no result: VHR inh abs, 3CLpro inhibitor, RecA splice inh)
CCOc1ccc(C2=Nn3c(nnc3-c3cccnc3)SC2)cc1	VHR inh abs 57.4
Cc1ccc(CN2CC=CS2(=O)=O)cc1	none (no result: GDH-TPI counter, VHR inh abs, Mtb FBA inh, 3CLpro inhibitor, RecA splice inh)
Cc1cc(N(CCCl)CCCl)ccc1C=NNC(=O)Cc1cc(=O)oc2cc(O)ccc12	GDH-TPI counter 59, Mtb FBA inh 169 (no result: VHR inh abs, 3CLpro inhibitor, RecA splice inh)
Cn1c(=O)c2cc(NC(=O)NCc3ccccc3)ccc2n1Cc1ccc(Cl)cc1	Mtb FBA inh 123.3 (no result: VHR inh abs, 3CLpro inhibitor, RecA splice inh)
CS(=O)(=O)c1ccc(-c2cn3cc(C(=O)O)ccc3n2)cc1	Mtb FBA inh 114
N#Cc1c(-c2ccccc2)cc2nc3ccccc3n2c1N	Mtb FBA inh 147.4
Cc1cc(C=O)c(O)cc1O	GDH-TPI counter 52
S=C(N/N=C/c1ccco1)NC1CC2CCC1C2 (stereo unspecified)	none
O=C(O)/C=C\C(=O)Nc1ccc(N2CCN(c3cccc(Cl)c3)CC2)cc1	VHR inh abs 57.4
COC(=O)c1ccc(C=NNC(=O)c2cc(-c3ccc(C)c(C)c3)n[nH]2)cc1	none (no result: GDH-TPI counter, VHR inh abs, Mtb FBA inh, 3CLpro inhibitor, RecA splice inh)
Cc1cc(=O)[nH]c(CN2CCOCC2)n1	none
O=C(NCc1ccc2c(c1)OCO2)c1c(Cl)cccc1Cl	VHR inh abs 56 (no result: RecA splice inh)
Cc1ccc(S(=O)(=O)NC(C(=O)Oc2ccc3c(C)c(Cl)c(=O)oc3c2)c2ccccc2)cc1 (stereo unspecified)	Mtb FBA inh active
COc1ccccc1Nc1c([N+](=O)[O-])cncc1[N+](=O)[O-]	none
Cc1cc(NCCN2CCCCC2)n2c(nc3ccccc32)c1C#N	none (no result: CCHF vOTU inh, GDH-TPI counter, Mtb FBA inh)
CCOC(=O)c1sc(NC(=O)CSc2nnc(Cc3ccccc3)o2)c(C#N)c1C	none (no result: CCHF vOTU inh)
CN(/C=C/C(=O)C(F)(F)F)Cc1ccccc1	GDH-TPI counter 32
O=C1CC(c2ccccc2)CC(O)=C1C=Nc1ccc(Cl)cc1 (stereo unspecified)	none
CCCCNc1ccc2c(c1)OC[C@H](CC(C)C)NS2(=O)=O	none (no result: GDH-TPI counter, VHR inh abs, Mtb FBA inh, 3CLpro inhibitor, RecA splice inh)
Nn1c(SCC(=O)N2CCCC2=O)nnc1-c1cccs1	none (no result: VHR inh abs, 3CLpro inhibitor)
CN(C)N=Nc1nc2c(c(=O)n(C)c(=O)n2C)n1C	GDH-TPI counter 34
Cc1cc(C)n2nc3nc4c(cc3c2n1)CCCC4	Mtb FBA inh active
O=C(O)c1cccc(N2C(=O)c3ccc(Oc4ccc(Cl)cc4)cc3C2=O)c1	none
CCOC(=O)C1(C)CCN1C(=O)c1ccc(SC(F)(F)F)cc1 (stereo unspecified)	none (no result: VHR inh abs, 3CLpro inhibitor, RecA splice inh)
O=C(c1ccco1)N(Cc1cc2ccccc2[nH]c1=O)CC1CCCO1 (stereo unspecified)	none
Cc1cccc(C)c1NC(=O)COC(=O)[C@@H]1CCCN1C(=O)c1cccs1	none (no result: VHR inh abs, 3CLpro inhibitor, RecA splice inh)
CN1c2ccccc2C(O)=C(C(=S)Nc2ccccc2)S1(=O)=O	GDH-TPI counter 31
CCN(Cc1nc2ccccc2c(=O)[nH]1)C(=O)COc1ccccc1-c1ccccc1	none (no result: VHR inh abs, 3CLpro inhibitor, RecA splice inh)
CCCOC(=O)c1ccc(OC(=O)c2ccco2)cc1	RecA splice inh 37
O=S(=O)(c1ccc(C2CCCCC2)cc1)N1CCOCC1	none
COC(=O)CCC(=O)NC1CC(C)(C)Cc2c1cnn2-c1ccccc1 (stereo unspecified)	VHR inh abs 57.0
O=C(NCc1ccccc1)[C@@H]1CCCN1C(=O)[C@H]1CCCN1C(=O)c1ccc(F)c(F)c1	none (no result: GDH-TPI counter, VHR inh abs, Mtb FBA inh, 3CLpro inhibitor, RecA splice inh)
O=C1CCC(C(=O)N2CCCC(C(=O)c3ccc4ccccc4c3)C2)=NN1 (stereo unspecified)	VHR inh abs 50
O=C(N/N=C/C=C/c1ccccc1)c1ccncc1	GDH-TPI counter 37
COc1ccc(CN2CCc3c([nH]c4ccccc34)C2)cc1Br	GDH-TPI counter 43 (no result: RecA splice inh)
